Sampled rows, rich in hits. Any-hit rate of the full collection: about 2.3%.
M1 ag parental: counter-screen for M1 agonists: effect in parental CHO-K1 cells. Fluo-8 calcium fluorescence; scaled to maximal ATP response, vehicle zero. activation, % at 3 µM. 360,000 compounds, 0.48% hits; in the data active means activation above about 15%;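 further: untransfected CHO-K1 host cells lacking M1 receptor as counterscreen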
M1 PAM parental: nonselective calcium activators in parental CHO-K1 cells, primary screen, counter-screen for M1 PAM project, cell-based, Fluo-8 calcium fluorescence, full deck, 1536-well; 360,000 compounds, 0.02% hits; activation, % at 3 µM; ATP EC20; 0% at ATP EC20, 100% at ATP max;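 active means activation above the run cutoff, the mean activation of all test compounds plus 3 SD, cut at about 40% in these data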;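 further: peak over basal fluorescence ratio in a 140 s read after ATP addition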
CHO-K1 Ca antag: nonselective inhibitor or artifact in parental CHO-K1 cells. AID 602250. 360,000 compounds, 0.6% hits. ATP-induced calcium, Fluo-8 fluorescence. inhibition, % at 3 µM;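 active means inhibition above a per-plate cutoff, the plate's mean sample inhibition plus 3 SD, cut at about 24% in these data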;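 further: 0% = DMSO plus EC80 ATP and 100% = DMSO alone without ATP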
CHRM1 agonist: human M1 muscarinic receptor agonists, primary screen, Fluo-8 calcium fluorescence, CHO-K1 cells, HTS | 360,000 compounds, 0.33% hits | CHO-K1 hM1, agonist mode; 0% DMSO, 100% acetylcholine EC100 | activation, % at 3 µM | Muscarinic acetylcholine receptor M1 (Homo sapiens), P11229;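 active means activation above the run's mean compound activation plus 3 SD, cut at about 16% in these data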;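 further: peak over basal fluorescence ratio within a 140 s kinetic read after compound addition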
Target sequence (P11229 whole entry, looked up): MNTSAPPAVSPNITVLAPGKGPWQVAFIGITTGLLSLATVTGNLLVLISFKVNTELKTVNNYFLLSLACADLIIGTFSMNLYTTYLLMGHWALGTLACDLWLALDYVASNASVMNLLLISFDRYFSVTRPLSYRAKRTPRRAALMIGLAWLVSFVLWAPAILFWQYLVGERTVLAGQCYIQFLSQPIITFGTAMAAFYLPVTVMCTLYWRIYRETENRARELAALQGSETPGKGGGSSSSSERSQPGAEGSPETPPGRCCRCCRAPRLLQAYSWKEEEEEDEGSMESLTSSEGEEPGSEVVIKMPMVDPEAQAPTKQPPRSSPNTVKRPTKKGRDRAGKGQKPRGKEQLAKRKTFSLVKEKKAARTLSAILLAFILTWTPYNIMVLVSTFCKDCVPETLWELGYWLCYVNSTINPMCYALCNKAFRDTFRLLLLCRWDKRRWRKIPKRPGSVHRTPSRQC
CHRM1 PAM: human M1 muscarinic receptor positive allosteric modulators, primary screen, CHO-K1 cells, Fluo-8 calcium fluorescence, 1536-well; 360,000 compounds, 0.088% hits; activation, % at 3 µM; Muscarinic acetylcholine receptor M1 (Homo sapiens), P11229; CHO-K1 hM1, ACh EC20; 0% = ACh EC20, 100% = maximal ACh; in the data active means activation above about 19%, passing the limit was not always enough
M1 antag: human M1 muscarinic receptor antagonists, primary screen, CHO-K1 cells, Fluo-8 calcium fluorescence, 1536-well | Muscarinic acetylcholine receptor M1 (Homo sapiens), P11229 | CHO-K1 hM1, ACh EC80 antagonist | inhibition, % at 3 µM | 360,000 compounds, 1.3% hits;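 active means percent inhibition above its own plate's cutoff, namely the mean of that plate's compound wells plus 3 SD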;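 further: peak over basal fluorescence ratio during 140 s after agonist addition; 0% = ACh EC80 plus DMSO and 100% = DMSO alone without agonist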
* hit, by the source's call; / = no result given.

SMILES | M1 ag parental | M1 PAM parental | CHO-K1 Ca antag | CHRM1 agonist | CHRM1 PAM | M1 antag
O=C(c1ccc(=O)oc1)N1CCN(C(c2ccccc2)c2ccccc2)CC1 | 0.6 | 12.6 | -13.1 | -12.5 | -32.8 | 77.1*
O=C(NCCc1ccccc1)C1CCN(S(=O)(=O)c2ccc(-n3cnnn3)cc2)CC1 | 1.2 | 17.5 | -4.2 | -3.5 | 4.5 | -8.4
CCCCN(C)C(=O)c1ccc2c(c1)N(CC)C(=O)c1ccccc1S2=O (centres undefined) | -0.2 | -10.0 | -0.3 | -9.7 | -19.1 | 23.4
O=C(O)CN(c1ccc(F)cc1)S(=O)(=O)c1ccc2c(c1)OCCO2 | -0.1 | 5.1 | -5.3 | -3.1 | 13.3 | -18.3
Cc1ccc(C(CNS(=O)(=O)c2ccc(Br)cc2)N2CCN(C)CC2)cc1 (centres undefined) | 5.0 | 10.8 | 2.7 | -4.6 | -4.0 | 13.0
O=[N+]([O-])c1cccc(OCCN2CCC(Cc3ccccc3)CC2)c1 | 3.3 | 24.2 | -7.7 | -6.6 | -26.1 | 91.2*
COc1ccc(C(=O)OCC(=O)Nc2cccc(S(=O)(=O)N3CCCCCC3)c2)cc1[N+](=O)[O-] | 11.9 | -0.5 | 13.9 | -2.0 | -20.4 | 54.4*
COc1ccc(C2CC(=O)C=C(O)C2)cc1 (centres undefined) | 0.6 | 22.3 | -9.4 | -4.7 | 8.8 | -4.8
CCc1cccc(C)c1NC(=S)N(CCCN1CCOCC1)Cc1cccnc1 | 0.8 | 16.3 | -18.5 | -6.0 | 7.8 | -4.3
O=C(NCCc1ccccc1)c1nc(-c2cccs2)no1 | 0.2 | 4.0 | 26.3* | -9.7 | 7.5 | -5.5
CCOc1ccc(C(C)=O)cc1COC(=O)c1ccccc1C(=O)N(C)Cc1ccccc1 | 6.6 | 12.7 | 2.1 | -0.4 | 7.4 | -10.1
O=C(CSc1nc(O)cc(=O)n1-c1ccc(Cl)c(Cl)c1)Nc1ccc(Cl)cc1Cl | 0.3 | -3.1 | 1.9 | -1.8 | 4.8 | -0.3
CC(=O)N(c1ccc(C)cc1)C1C=CS(=O)(=O)C1 (centres undefined) | 0.4 | -4.4 | 23.8* | -3.3 | -0.3 | -5.9
CN(C)CCCN(Cc1ccccc1)C(=S)Nc1ccc(F)c(Cl)c1 | 2.4 | -9.8 | -5.5 | -6.7 | -21.4 | 38.3*
C=CCn1c(-c2ccc(S(=O)(=O)N3CCOCC3)cc2)csc1=Nc1ccccc1 | 5.9 | 16.7 | 7.9 | -1.1 | -4.8 | 18.7
CC(=O)C1CCC2C3CCC4=CC(=O)CCC4(C)C3C(O)CC12C (centres undefined) | 0.5 | 22.4 | -18.5 | -5.7 | 3.9 | -33.8
COc1ccc(-c2cnc3c(NC=O)cc(-c4cccc(NS(C)(=O)=O)c4)cn23)cc1OC | -0.5 | -13.2 | 8.0 | -6.0 | -6.1 | 11.0
COc1cc(CN2CC(=O)N(c3ccccc3Cl)C2=S)cc(OC)c1OC | 19.0* | -3.3 | 12.5 | 1.8 | -17.0 | 34.1*
Cc1ccc(C(OCC(C)(C)C[N+](C)(C)C)c2ccccc2)cc1 (centres undefined) | -0.5 | -14.6 | 19.1 | -12.8 | -34.0 | 99.1*
O=C(COC(=O)c1cc(Cl)cc(Cl)c1)NCc1ccco1 | 0.2 | 15.2 | -10.5 | -6.8 | 5.6 | -2.7
CS(=O)(=O)N(CC(=O)NCCC1=CCCCC1)C1CCCCC1 | 0.2 | 6.6 | -3.7 | -1.2 | 4.1 | -4.1
CC(=O)Nc1ccc(OCC(O)CN2CCN(S(=O)(=O)c3ccc(NC(C)=O)cc3)CC2)cc1 (centres undefined) | 0.4 | 12.8 | -11.2 | -5.1 | 2.6 | -5.4
CN(C)CCC(=O)C(Cc1ccccc1)c1ccccc1 (centres undefined) | 2.6 | 20.9 | -7.0 | -7.1 | -26.8 | 72.9*
CCN=C1SC(CC(=O)Nc2ccc(C(F)(F)F)cc2)C(=O)N1CC (centres undefined) | 10.2 | -4.9 | 17.0 | -0.7 | -23.1 | 33.2*
COc1ccc2nc(C)cc(Sc3nc4ccccc4s3)c2c1 | 28.8* | 11.4 | -0.7 | 1.1 | -4.1 | 10.6
SMILES | M1 ag parental | M1 PAM parental | CHO-K1 Ca antag | CHRM1 agonist | CHRM1 PAM | M1 antag
O=C(NC(N1CCOCC1)C(Cl)(Cl)Cl)c1ccc(F)cc1 (centres undefined) | 18.2* | 0.1 | 1.9 | -8.0 | 6.1 | -1.9
COc1ccc(C2CC(=O)Oc3cc(C)cc(C)c32)cc1 (centres undefined) | 1.4 | 26.6 | -15.1 | -3.4 | -1.1 | -2.2
O=C(Nc1ccccc1Cl)Nc1ccccc1Cl | 0.7 | 22.2 | -9.5 | -4.1 | 5.3 | -9.5
Cc1cc(C)c(NC(=O)CNC(=O)CN(C)Cc2ccc(Br)s2)c(C)c1 | 1.0 | 1.2 | -11.6 | -2.1 | -0.7 | 4.4
Cc1ccc(-n2cc(-c3ccccc3)c3c(N4CCN(C)CC4)ncnc32)cc1 | 3.5 | 5.3 | -0.6 | -3.2 | 11.3 | -10.0
CCC[C@H]1CC(=O)C=C(c2ccc(OC)cc2)ON1C(=O)OC(C)(C)C | -0.7 | -11.7 | 20.9 | -5.7 | -9.9 | 15.7
O=C(Oc1ccc(C(=S)N2CCOCC2)cc1)c1cccc([N+](=O)[O-])c1 | -0.3 | -25.7 | 29.3* | -4.5 | -6.8 | 12.3
Cc1cccc(C)c1OCc1nnc(SCC(=O)Nc2ccc(N3CCOCC3)cc2)o1 | 0.5 | 4.5 | -5.2 | -4.5 | -3.1 | 2.4
CCCN1CCN(C(=O)CCS(=O)(=O)c2cc3c(cc2Cl)NC(=O)CO3)CC1 | 0.3 | -11.2 | 26.1* | -3.5 | -9.9 | 13.0
COc1cccc(CN(C)C(=O)c2ccccc2Sc2ccccc2C#N)c1OC | 4.3 | 4.0 | -5.3 | 1.0 | -1.0 | -2.6
CCOC(=O)CN1C(=N)N(c2nc(NC(C)C)nc(NC(C)C)n2)CC1=O | -0.8 | -14.9 | 31.4* | -6.2 | -3.1 | 2.1
CCN1CCN(CCNC(=O)c2ccc(/C=C3/Sc4ccccc4N(Cc4ccccc4C)C3=O)cc2)CC1 | 12.5 | 32.3 | -4.8 | 3.5 | -16.4 | 21.3
CC1CCCCN1C(=O)COC(=O)c1cc(-c2cccs2)nn1-c1ccccc1 (centres undefined) | 1.2 | 13.6 | -12.1 | -7.0 | -25.7 | 45.1*
COCc1ccccc1C1=CC(=O)C[C@H](c2ccc(F)cc2)C1 | -0.6 | -8.7 | -10.9 | -5.5 | 6.0 | -11.7
CCN1CCC(CN2CCNC2=S)CC1 | 0.5 | 15.8 | -6.5 | -9.0 | 2.3 | -3.5
Cc1cc(C(=O)COC(=O)c2n[nH]c3ccccc23)c(C)n1C | 2.1 | 27.2 | -10.0 | -2.0 | 8.6 | -12.9
CCC(C#CCN1CCCCC1)(CC)OCCC#N | 0.2 | 14.6 | -15.1 | -6.0 | -22.1 | 62.6*
Cc1ccccc1N1C(=O)CC(N(O)c2ccccc2)C1=O (centres undefined) | 0.2 | -8.3 | 16.8 | -2.8 | -4.2 | 16.7
